Test results taken from PubChem BioAssay (NCATS).
Records with an inconclusive call do not appear. Unmarked numbers belong to inactive results. Activity calls are given as the source filed them. The call rests on the fitted dose curve; in most records, active means well fitted cell-killing curve with a large enough effect; inconclusive means small, poorly fitted or top-dose-only effect, or effect the other way; inactive means no such curve, though single readings can be large or run the other way.

Assays:
[1] = Viability qHTS for spleen associated tyrosine kinase inhibitor (SYKi) naive MV4-11 cells (AID 1963823); details: MV4-11 AML viability, CellTiter-Glo luminescence, 72 h; series mostly up to 45 µM; further: nearly all actives have a fitted effect of over 40% in size
How it was run: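 CellTiter-Glo luminescence, 10 min room-temperature incubation, gave viability. Cells: naive MV4-11 (500/well), treated 72 hr at 37 C, 5% CO2.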

[2] = Viability qHTS for spleen associated tyrosine kinase inhibitor (SYKi) drug resistant MV4-11 cells (AID 1963824); details: SYKi-resistant MV4-11 viability, CellTiter-Glo, 72 h; series mostly up to 45 µM; further: nearly all actives have a fitted effect of over 35% in size
How it was run: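 CellTiter-Glo luminescence, read 10 min after reagent addition, reports viability after a 72 hr compound exposure. Cells are an MV4-11 line made resistant to SYK inhibition, seeded at 500 per well onto compound-containing plates.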
Potency means the concentration at half of the fitted maximal effect.

| SMILES | Potency [1] | Potency [2] | viability (% of control) [1] | viability, % of control [2] |
| --- | --- | --- | --- | --- |
| C[C@]12CC[C@H]3[C@@H]([C@H](O)CC4=CC(=O)CC[C@@]43C)[C@@H]1CC[C@@H]2O | inactive | inactive | – | – |
| CN1CCCCC1Cn1cc(C(=O)c2cc([N+](=O)[O-])ccc2I)c2ccccc21 (stereo not given) | 14.6 µM (active) | 10.3 µM (active) | – | – |
| C=C(C)[C@@H]1CCC(C)=C[C@H]1c1c(O)cc(CCCCC)cc1O | 20.9 µM (active) | 16.6 µM (active) | – | – |
| C[C@]12CC[C@H](O)CC1=CC[C@@H]1C2CC[C@]2(C)[C@@H](C3=CC(=O)OC3)CC[C@]12O (stereo not given in full) | 11.4 µM (active) | 4.04 µM (active) | – | – |
| C[C@]12CCC(=O)C=C1CC[C@@H]1[C@@H]2[C@@H](O)C[C@]2(C)C(=O)CC[C@@H]12 | inactive | inactive | – | – |
| COc1ccc2c(c1)[nH]c1c(C)nccc12 | 13 µM (active) | 14.6 µM (active) | – | – |
| Nc1ncnc2c1ncn2[C@@H]1O[C@@H]2COP(O)(=S)O[C@H]2[C@H]1O (stereo not given in full) | – | – | 76.1% [at 9.25 µM] | 81% [at 9.25 µM] |
| C=CCN1CC[C@]23c4c5ccc(O)c4O[C@H]2[C@@H](O)CC[C@@]3(O)[C@H]1C5 | inactive | inactive | – | – |
| CC(C)=CCC[C@]1(C)C=Cc2c(O)c3c(c(CC=C(C)C)c2O1)O[C@]12C(=C[C@@H]4CC1C(C)(C)O[C@@]2(C/C=C(/C)C(=O)O)C4=O)C3=O | 0.517 µM (active) | 0.461 µM (active) | – | – |
| C[C@]12CC[C@H](O)C[C@@H]1CC[C@@H]1[C@@H]2CC[C@]2(C)[C@@H](C3=CC(=O)OC3)CC[C@]12O | 3.21 µM (active) | 2.55 µM (active) | – | – |
